Shown are actives, neighbours in structure and some others; about 3.8% of the full set was active somewhere.
Hsp70 activator: Hsp70 transcriptional activators, primary screen, cell-based, HeLa, Hsp70 promoter luciferase, luminescence, 10 µM; activation, % at 10 µM; 200,000 tested, 0.04% active; HeLa Hsp70 promoter luciferase reporter; scaled: vehicle 0, proteasome-inhibitor control 100%;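 active = activation above the mean across all tested compounds plus 3 SD, cutoff set per campaign, cut at about 5.5% in these data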;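 note: 100% = MG132 at 30 µM as the positive control and 0% = DMSO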
NALP1 inh: NALP1 inflammasome inhibitors in reconstituted yeast, colorimetric, S. cerevisiae, triplicate retest | 280,000 tested, 0.61% active | AID 2071, 2009 | inhibition, % at 10 µM | S. cerevisiae NALP1/ASC/caspase-1 growth, X-gal OD620, 72 h; in the data active = inhibition mostly above about 24%, no sharp cut-off; inactive = mostly below about 32%
HSF1 inh: HSF1 inhibitors in luciferase reporter cells, primary screen, cell-based, NIH3T3, luminescence | AID 2098, 2009 | 300,000 tested, 0.77% active | NIH3T3-HGL HSE-luciferase, MG132-induced, luminescence 8 h; active compounds read low | activity change, negative = inhibition, % at 7.5 µM (by protocol);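 active = more than half of replicate wells show activity change below -50%, luminescence cut by over half; inconclusive = some wells, but at most half, below -50%; inactive = no replicate well below -50%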;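 note: luciferase reports HSF-1 transcriptional activity via heat shock element; 0% = median of DMSO wells and -100% = zero luminescence signal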
HSP90 refold inh: HSP90 inhibitors, primary screen, cell lysate, luminescence; Rabbit reticulocyte lysate, luciferase refolding luminescence, 3 h; Heat shock protein HSP 90 (rabbit reticulocyte lysate; luciferase refolding); inhibition, % at 5.6 µM; 290,000 tested, 0.91% active;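 active = inhibition above the screen-wide mean plus 3 SD, computed separately per campaign, cut at about 16% in these data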;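 note: 0% = DMSO wells and 100% = 60 µM geldanamycin wells; inhibitors lower the luminescence because luciferase stays unfolded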
HSF1 activator: HSF-1 activators, primary screen, NIH3T3-HGL cells, MG132 stress, luminescence, single point; NIH3T3-HGL HSF-1 luciferase reporter, 8 h; 100% = twice DMSO control signal; activation, % at 9 µM; 300,000 tested, 1.7% active; AID 504408, 2011;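 active = mean replicate activation of at least 50% with a set share of replicates each reaching 50%; inconclusive = only one of those two conditions met; inactive = mean below 50% and too few replicates reaching it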;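 note: 0% = median of the neutral control wells and 100% = twice that signal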
pCIP destab: p/CIP-EGFP fusion destabilizers, primary screen, fluorescence, F442A cells. AID 1984, 2009. Q05BA5. 16 h. 290,000 tested, 0.01% active. decrease of EGFP signal, % at 10 µM;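 active = EGFP signal decrease of at least 30% at 10 µM or well 3 SD below plate mean, unless failing retest; inactive = the rest, including hits failing retest or dose response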
Target sequence (Q05BA5 1-1403): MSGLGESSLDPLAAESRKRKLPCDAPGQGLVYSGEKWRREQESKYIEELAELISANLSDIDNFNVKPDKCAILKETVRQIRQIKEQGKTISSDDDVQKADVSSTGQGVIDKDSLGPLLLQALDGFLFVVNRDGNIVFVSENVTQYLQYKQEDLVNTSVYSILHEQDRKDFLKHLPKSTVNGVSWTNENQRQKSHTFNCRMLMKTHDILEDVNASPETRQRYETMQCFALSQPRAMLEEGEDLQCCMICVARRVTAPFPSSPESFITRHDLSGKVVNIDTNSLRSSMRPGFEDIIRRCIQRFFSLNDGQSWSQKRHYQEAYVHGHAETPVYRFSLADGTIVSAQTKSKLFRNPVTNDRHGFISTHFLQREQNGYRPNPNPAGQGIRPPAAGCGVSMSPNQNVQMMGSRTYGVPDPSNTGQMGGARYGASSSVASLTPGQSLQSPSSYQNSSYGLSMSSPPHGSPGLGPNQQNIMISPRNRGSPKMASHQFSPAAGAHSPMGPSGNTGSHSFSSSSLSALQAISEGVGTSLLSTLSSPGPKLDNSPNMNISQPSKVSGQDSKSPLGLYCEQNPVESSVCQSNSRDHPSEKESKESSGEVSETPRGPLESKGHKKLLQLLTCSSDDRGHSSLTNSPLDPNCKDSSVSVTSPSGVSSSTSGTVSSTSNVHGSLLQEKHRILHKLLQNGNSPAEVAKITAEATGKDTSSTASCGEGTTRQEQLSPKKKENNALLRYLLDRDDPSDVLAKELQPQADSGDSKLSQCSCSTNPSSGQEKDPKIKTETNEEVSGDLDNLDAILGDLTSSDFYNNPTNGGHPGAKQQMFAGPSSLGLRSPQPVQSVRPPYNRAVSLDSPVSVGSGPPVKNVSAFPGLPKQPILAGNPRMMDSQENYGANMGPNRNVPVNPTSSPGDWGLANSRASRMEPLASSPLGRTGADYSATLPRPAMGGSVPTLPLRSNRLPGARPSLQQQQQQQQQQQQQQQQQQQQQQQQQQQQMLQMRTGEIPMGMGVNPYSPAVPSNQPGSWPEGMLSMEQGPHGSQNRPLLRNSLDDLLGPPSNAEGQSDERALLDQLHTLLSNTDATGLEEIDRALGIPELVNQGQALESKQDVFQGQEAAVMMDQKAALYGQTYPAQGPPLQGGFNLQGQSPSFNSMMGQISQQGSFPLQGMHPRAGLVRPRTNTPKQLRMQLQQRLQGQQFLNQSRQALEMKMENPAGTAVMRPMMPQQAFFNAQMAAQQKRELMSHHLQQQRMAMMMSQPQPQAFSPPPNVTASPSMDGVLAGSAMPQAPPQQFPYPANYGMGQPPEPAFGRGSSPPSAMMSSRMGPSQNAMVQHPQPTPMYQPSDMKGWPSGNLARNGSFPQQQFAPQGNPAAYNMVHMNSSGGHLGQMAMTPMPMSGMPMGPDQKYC
An asterisk follows results filed as active; u = inconclusive; x = no result shown.

SMILES | Hsp70 activator | NALP1 inh | HSF1 inh | HSP90 refold inh | HSF1 activator | pCIP destab
O=C(COC(=O)c1ccccc1Br)NCCC1=CCCCC1 | 0.0 | 38.4* | 20.0 | 1.6 | 25.1 | -5.9
C/C(=N\NC1=N[C@H]2CS(=O)(=O)C[C@H]2S1)c1ccccc1 | x | x | -14.3 | 6.6 | -4.0 | -16.3
O=C1c2ccccc2C(=O)N1CCC(=O)N1CCCc2ccccc21 | 0.1 | -15.8 | 22.4 | 2.4 | 58.0* | -4.6
Oc1c(Cl)cccc1C=Nc1cc(C(F)(F)F)ccc1N1CCCC1 | -0.4 | 20.5 | -0.7 | -0.8 | 4.8 | 3.5
O=C(COc1ccc(Cl)cc1)Nc1ncc([N+](=O)[O-])s1 | -0.4 | -6.9 | 45.3 | 7.7 | 77.8* | -5.1
O=C(CNCCc1ccc(F)cc1)Nc1cc(F)ccc1F | x | 16.4 | -60.1* | -0.7 | -68.6 | -0.2
COc1c(CC=C(C)C)cc(C2CC(=O)c3c(O)cc(O)cc3O2)cc1CC=C(C)C (configuration not stated) | x | 5.6 | -90.8* | x | -90.7 | 4.6
O=C(CCCCCN1C(=O)[C@@H]2Cc3ccccc3CN2C1=O)NCCc1ccccc1 | x | 9.1 | 7.1 | 1.2 | -7.7 | 7.3
CCc1ccc(Nc2nc(C)cc(C)n2)cc1 | x | 0.5 | 13.5 | -5.5 | 23.1 | -3.8
CCCC(=O)N1CCN(c2ccc(NC(=O)c3ccc(Br)o3)cc2)CC1 | 0.0 | 5.8 | -3.3 | -3.1 | -9.4 | 2.0
COc1cc(/C=C2/C(=O)N(c3ccc([N+](=O)[O-])cc3)N=C2N2CCOCC2)ccc1O | x | -11.5 | -2.3 | 5.3 | -5.8 | -15.7
CCCN(C(=O)c1cn(-c2ccccc2)nc1-c1ccc(OC)cc1)C1CCS(=O)(=O)C1 (configuration not stated) | x | x | 1.3 | x | 3.0 | x
Fc1cccc(/C=N/NC(=S)Nc2ccccc2Cl)c1 | -0.1 | x | 52.2 | 2.6 | 87.2* | -2.2
CCCCn1c(N)c(N(CCOC)C(=O)CSCc2ccccc2C)c(=O)[nH]c1=O | x | x | -2.7 | x | -7.1 | x
COc1ccc(NC(=O)C2CC(=O)NC(Nc3cccc(C)c3)=N2)cc1 (configuration not stated) | -0.4 | 8.4 | 32.2 | 0.6 | 86.8* | -3.0
COc1cccc(CNC(=O)CCS(=O)(=O)c2ccc3c(c2)NC(=O)CS3)c1 | x | 19.1 | -2.5 | 1.2 | -2.9 | -1.4
NC(=O)CN1CCOCCOCCN(CC(N)=O)CCOCC1 | -0.4 | 38.8* | -1.4 | 1.3 | -1.1 | -5.8
COc1cc(/C=C/C(=O)NC(=O)c2ccccc2O)ccc1OC(C)=O | x | 25.1 | 20.0 | -2.9 | 36.4 | 7.8
Cc1ccc(S(=O)(=O)NNC(=O)c2cnn(-c3ccc(Cl)cc3)c2C(F)(F)F)cc1 | x | 3.8 | 32.3 | 0.6 | 60.8* | -9.6
c1ccc(CN(CC2=NCCN2)c2ccccc2)cc1 | 0.0 | 16.4 | 0.1 | 0.1 | 6.9 | -1.8
O=c1nc(/C=C/c2cc([N+](=O)[O-])ccc2Cl)cc(C(F)(F)F)[nH]1 | 0.5 | 38.5 | 42.9 | -0.1 | 74.8* | 7.4
CNCCCOc1ccc(C(C)(C)c2ccccc2)cc1 | -0.2 | 15.1 | -0.4 | 7.7 | 2.7 | -0.5
COc1cc2[nH]c(=O)n(CCC(=O)NCCCN3CCN(c4ccccc4F)CC3)c(=O)c2cc1OC | 0.0 | 7.1 | -7.6 | -1.3 | -12.4 | -1.3
Cc1ccc(C)c(S(=O)(=O)N2CCCOC2CNC(=O)C(=O)NCc2cccs2)c1 (configuration not stated) | x | -4.5 | -6.4 | -0.1 | 6.4 | 4.1
CC(Sc1nc(-c2ccccc2)cc(C(F)(F)F)n1)C(=O)Nc1sc2c(c1C(N)=O)CCC2 (configuration not stated) | -0.5 | 15.8 | 4.9 | -4.3 | -5.8 | -2.5
SMILES | Hsp70 activator | NALP1 inh | HSF1 inh | HSP90 refold inh | HSF1 activator | pCIP destab
Cc1ccc(S(=O)(=O)NC2c3cccc4cccc(c34)C2Sc2nncn2C)cc1 (configuration not stated) | -0.1 | 25.0 | 18.9 | -1.2 | 66.8* | -8.0
O=C(CC(=O)Nc1cccc(Cl)c1Cl)Nc1cccc(Cl)c1Cl | x | 16.4 | 7.1 | 3.5 | -4.4 | -7.3
Cc1cccc(/C(N)=N/OC(=O)c2ccc(Br)o2)c1 | 0.0 | 19.2 | 27.2 | -0.3 | 47.0 | -8.0
O=C(COC(=O)c1cccs1)c1ccccc1 | -0.1 | 1.3 | 27.5 | 0.6 | 48.8 | -8.0
Cc1nc(/C(N)=N/OC(=O)Cc2ccccc2)no1 | -0.4 | 5.2 | 18.6 | -0.5 | 56.9* | 10.9
COc1ccc(CCNC(=O)CSc2nc3[nH]ncc3c(=O)n2-c2ccccc2OC)cc1OC | -0.3 | 34.7* | 1.1 | -2.9 | -6.9 | 5.4
N#C/C(=C\c1ccc(F)cc1)C(=O)Nc1ccccn1 | x | 3.1 | -12.4 | 0.8 | -4.9 | 11.9
CCOC(=O)c1c(C)[nH]c(C)c1C(=O)CSc1nc2ccccc2n1CCC#N | -0.5 | x | -4.8 | -7.4 | -2.5 | -10.9
Cc1ccc(C(CNS(=O)(=O)c2ccc(Cl)cc2)N2CCN(C)CC2)cc1 (configuration not stated) | x | x | -5.5 | x | -5.6 | x
COc1ccc(N(CCC#N)C(=O)/C(C#N)=C\c2cccs2)cc1 | x | -12.0 | 1.5 | 5.2 | 16.6 | -2.7
CCc1cc(=O)oc2c(C)c(OC(C)C(=O)NCCCN3CCOCC3)ccc12 (configuration not stated) | x | 8.3 | -6.1 | 1.7 | 5.2 | -8.5
CCc1ccc(C(c2c(C)nn(-c3ccccc3)c2N)c2c(C)nn(-c3ccccc3)c2N)cc1 | 0.1 | 22.5 | 13.3 | 7.6 | 9.8 | -14.9
NNC(=O)CCc1nc2ccccc2[nH]1 | 0.0 | 4.0 | 4.2 | 2.4 | -5.9 | -6.7
COc1ccc(N=Cc2sc3ccccc3c2Cl)cc1 | -0.1 | 5.1 | u | 0.6 | -44.9 | -12.2
Nc1ccc(Sc2cnn(-c3ccccc3)c(=O)c2Cl)cc1 | 0.8 | 11.6 | 21.3 | 2.6 | 57.3* | 0.3
Cc1ccc(N2C(=O)N(CC(=O)Nc3cc(Cl)ccc3C)C(=O)C2C)cc1 (configuration not stated) | x | x | -1.5 | x | 1.6 | x
O=C(NC1CCCCC1)N1CCN(C(c2ccccc2)c2ccccc2)CC1 | -0.1 | 41.0* | -3.8 | 4.2 | 3.3 | 9.3
Cc1ccc(-n2nc3c(=O)n(CCCC(=O)N4CCC(C(N)=O)CC4)nc(C)c3c2C)cc1 | x | 4.3 | -52.2* | 1.9 | -59.5 | -15.8
O=C(NCc1ccco1)c1cc(S(=O)(=O)N2CCOCC2)ccc1Br | x | 5.8 | -8.3 | 1.4 | -13.4 | -18.3
O=C(NCc1ccco1)c1cccs1 | 0.7 | 28.9* | 9.8 | 1.2 | 26.1 | -16.9
C#Cc1ccc([C@H]2C=C(C(=O)N3CCN(Cc4ccc5c(c4)OCO5)CC3)O[C@@H](OCc3ccc(CO)cc3)C2)cc1 | 0.6 | 1.3 | 7.9 | 2.4 | 23.7 | 8.7
Cc1cc(C)c2nc(NC(=O)CN3C(=O)NC4(CCCC4)C3=O)sc2c1 | x | x | 2.0 | x | 17.9 | x
CC(=O)OCCn1c2nc(=O)[nH]c(=O)c-2nc2cc(C)c(C)cc21 | x | -0.8 | -6.3 | 20.3* | 12.6 | -27.9

Screening data (PubChem BioAssay)
